# NSD2 HMT inh – NSD2 (human) methyltransferase inhibition; inhibition, % at 12.5 µM; actives 0.54% (n = 310,000); NSD2 peptide methylation, AlphaScreen, 120 min; O96028; AID 743445; in the data active means inhibition above about 50%
# RAD52 anneal inh – inhibitors of human RAD52 DNA annealing; P43351; recombinant RAD52 DNA annealing, FRET fluorescence; inhibition, % at 18.7 µM; actives 0.46% (n = 360,000); AID 651710;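 active means every replicate showing at least 50% inhibition; inconclusive means mean inhibition at least 50% but not in every replicate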
# miR-122 sensor – blocks miR-122 activity in Huh7 sensor cells; Huh7 miR-122 Renilla luciferase sensor, 48 h; neutral wells = 0, positive control = 100; activation (reporter increase), % at 12.5 µM; actives 0.3% (n = 340,000); AID 602342;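 active means mean replicate activation score at least 90 and every replicate individually at or above 90; inconclusive means only one of the two criteria met; inactive means neither criterion met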;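 further: higher luciferase means less miR-122 activity so hits act as miR-122 inhibitors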
# Casp6 inh – caspase-6 (human) enzyme inhibition; AID 686996; actives 0.53% (n = 350,000); inhibition, % at 12.5 µM; P55212; purified caspase-6, Z-VEID-R110 cleavage fluorescence;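 active means mean inhibition across replicates at least about 35%, with every replicate also reaching that limit, limit read from the data; inconclusive means only one of the two criteria met; inactive means neither criterion met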
# MLL AF4-AF9 inh – blocks AF4 peptide binding to human AF9; AlphaScreen, biotin-AF4 peptide binding to FLAG-AF9; inhibition, % at 10 µM; actives 0.47% (n = 350,000); AID 651704;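 active means every replicate reaching a set inhibition limit, whatever the replicate mean, cut at about 25% in these data; inconclusive means mean inhibition reaches that limit but some replicates miss it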
# Target sequence (P42568 whole entry, looked up): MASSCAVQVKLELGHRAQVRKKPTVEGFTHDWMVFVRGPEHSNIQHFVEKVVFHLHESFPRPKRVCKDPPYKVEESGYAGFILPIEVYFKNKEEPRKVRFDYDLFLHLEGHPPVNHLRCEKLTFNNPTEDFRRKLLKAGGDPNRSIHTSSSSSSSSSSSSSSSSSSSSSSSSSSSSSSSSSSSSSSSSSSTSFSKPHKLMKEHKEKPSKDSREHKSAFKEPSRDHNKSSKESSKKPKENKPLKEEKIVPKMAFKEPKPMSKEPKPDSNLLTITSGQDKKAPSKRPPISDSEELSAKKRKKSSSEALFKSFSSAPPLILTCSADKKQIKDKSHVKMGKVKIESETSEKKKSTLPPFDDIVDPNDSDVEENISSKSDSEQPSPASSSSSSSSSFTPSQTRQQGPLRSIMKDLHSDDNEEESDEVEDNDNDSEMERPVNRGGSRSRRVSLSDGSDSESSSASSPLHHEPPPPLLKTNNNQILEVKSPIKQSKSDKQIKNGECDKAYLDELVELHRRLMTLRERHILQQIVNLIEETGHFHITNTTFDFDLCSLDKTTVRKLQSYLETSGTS
# Hits are given with their value; 0 = inactive; ? = inconclusive; - = not tested or not shown; ! = not confirmed by another sample; [ ] = remark or other dose. In the library only some 1.5% were active in any assay of this set; here they are far more common.
SMILES,NSD2 HMT inh,RAD52 anneal inh,miR-122 sensor,Casp6 inh,MLL AF4-AF9 inh
O=C(O)[C@@H]1[C@@H](CO)[C@@H]2Cn3c(ccc(/C=C/c4ccccc4)c3=O)[C@@H]2N1Cc1ccc2c(c1)OCO2,-,0,-,50,0
CO[C@@H]1CN(C)C(=O)c2cc(NS(C)(=O)=O)ccc2OC[C@H](C)N(S(C)(=O)=O)C[C@@H]1C,-,0,-,-,0
O=C(N/N=C/c1cccc(O)c1)c1ccccc1O,0,0,-,48.7,0
O=C(Cc1ccncc1)NCC[C@H]1CC[C@H](NC(=O)Nc2ccc(F)cc2)[C@@H](CO)O1,-,0,-,0,0
COCCCNC(=O)c1cccn2c(=O)c3cc4ccccc4cc3nc12,85,0,0,0,-
Fc1ccc(-c2ccc(C3[C@@H]4CN(Cc5ccccc5)C[C@H]3N4)cc2)cc1 (some centres not stated),-,78!,-,0,0
Cc1ccc(-c2nn3c(C)nnc3c3ccccc23)cc1S(=O)(=O)NCCN1CCOCC1,0,-,198,-,-
COc1ccc(NC(=O)Nc2ccc3c(c2)C(=O)N([C@H](C)CO)C[C@@H](C)[C@@H](CN(C)S(=O)(=O)c2ccccc2)OCCCC[C@H](C)O3)cc1,-,0,0,0,0
CS(=O)(=O)Nc1ccc2c(c1)[C@H]1C[C@@H](CC(=O)NC3CCCCC3)O[C@H](CO)[C@H]1O2,-,0,0,0,0
COc1ccc2c3c(cccc13)OC2=O,0,0,-,0,0
CC1(C)CC2CC(C)(CN2C(=O)COC(=O)c2ccccc2C(F)(F)F)C1 (configuration not stated),0,0,0,0,0
O=C(/C=C/c1ccc(O)cc1)c1ccc(NC2=C(N3CCCCC3)C(=O)c3ccccc3C2=O)cc1,0,0,0,0,0
CN1CCCN(c2ccc([N+](=O)[O-])cc2)CC1,-,0,0,0,28.3
CC(C)NC(=O)N1C[C@@H]2[C@H](c3ccccc31)[C@H](CO)N2C(=O)c1ccncc1,-,0,0,0,0
CCc1nc2ccc(C(=O)NCc3ccccc3OC)cn2c1N(C)Cc1ccc(N(C)C)cc1,0,0,0,0,26
CC(=O)n1cc([C@@H]2C=C(C(N)=O)O[C@H](OCCCCO)C2)c2ccccc21,-,0,-,0,0
COc1ccc2c3c([nH]c2c1)[C@H](CO)N(C(=O)c1cnccn1)CC31CCN(C(=O)c2cnccn2)CC1,-,0,-,-,0
O=C(Nc1cccc(F)c1)N1CC(=O)N2[C@@H](CO)[C@@H](c3ccc(C#CC4CC4)cc3)[C@@H]2C1,-,0,-,0,0
COc1ccc(/C=C2\C(=N)N3N=C(CC(=O)N4CCOCC4)SC3=NC2=O)cc1,0,0,-,0,0
O=C1Cc2cc(S(=O)(=O)N3CCNCC3)ccc2N1,0,76.9,-,0,0
CN(C)C(=O)[C@@H]1[C@@H](CO)[C@@H]2Cn3c(ccc(C4=CCCC4)c3=O)[C@H]1N2C,-,0,0,0,0
CCN1CCN(C2=C(NS(=O)(=O)c3ccc(C)cc3)C(=O)c3ccccc3C2=O)CC1,50.7,0,0,62.2,0
Cc1c2cc(O)c(=O)cc-2oc2cc(O)c(O)cc12,-,0,0,92.5,0
O=C(Nc1ccc(NC(=O)C2CC2)cc1)c1cccs1,0,0,-,59.2,0
C/C=C/c1ccc2c(c1)O[C@H](CN(C)S(=O)(=O)c1ccccc1)[C@H](C)CN([C@@H](C)CO)S2(=O)=O,-,0,267.8[16.7 µM],0,0
SMILES,NSD2 HMT inh,RAD52 anneal inh,miR-122 sensor,Casp6 inh,MLL AF4-AF9 inh
CO[C@H]1CN(C)C(=O)c2ccc(NC(=O)C3CCCC3)cc2OC[C@@H](C)N(CCC(F)(F)F)C[C@H]1C,-,0,0,0,28
CCCCCCCCn1ccc(=N)cc1,0,0,0,0,0
COc1cc(O)c(C(CC(=O)N2CCN(c3ccccc3)CC2)c2ccc(N(C)C)cc2)c(OC)c1 (configuration not stated),-,0,0,0,27.5
Cc1c(Cl)c(C(F)F)nn1CC(=O)NC1C(=O)N2C(C(=O)O)=C(CSc3nnnn3C)CSC12 (configuration not stated),0,0,-,38,0
C[C@@H]1CN([C@@H](C)CO)C(=O)c2cc(NS(=O)(=O)c3cn(C)cn3)ccc2O[C@H]1CN(C)Cc1ccc(C(=O)O)cc1,-,0,0,0,0
O=C(O)c1ccc(S(=O)(=O)/N=C2\C=C(Nc3ccccc3F)C(=O)c3ccccc32)cc1,120,0,0,99,0

# Screening results deposited in PubChem BioAssay by Broad Institute.
